Experimental data from PubChem BioAssay AID588475 (Sanford-Burnham Center for Chemical Genomics, 2011).
Screen size: about 350,000 compounds; about 2,100 (0.6%) were called active.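 How the source made its calls: active means inhibition of the ligand-induced calcium signal above about 50% at the single tested concentration (limit read from the data); inactive means the rest.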 The full list was thinned out, with actives kept by preference.

Assay: antagonists of CRF-BP/CRF-R2 complex, primary screen, cell-based, HEK293, calcium dye fluorescence, uHTS (AID 588475)
Conditions: CRF-induced calcium fluorescence, at 11.8 µM, active compounds read high
With `NC1=NC(=O)S/C1=C\c1ccc(O)cc1` the inhibition was 51% (active). With `Cc1cc(C)c2c(=O)[nH]c(SCC(=O)Nc3ccc(Br)cc3)nc2n1` the inhibition was -6.59% (inactive). For `Cc1cc2c(cc1C)NC(c1ccccn1)C1=C(CC(C)(C)CC1=O)N2` (stereo not given), the inhibition was 7.43% (inactive). With `COC(=O)C(CC(=O)Nc1cc(C)ccc1C)Nc1ccccc1OC` (stereo not given) the inhibition was 70.2% (active). In the case of `Cc1cccc(OC(C)C(=O)N2CCc3ccccc3C2)c1` (stereo not given), the inhibition is reported as 16.6% (inactive). With `O=C1c2ccccc2C2=Nc3ccccc3SC(c3ccccc3F)C12` (stereo not given) the inhibition was -94.9% (inactive). For `O=C(O)c1cc([N+](=O)[O-])c(Nc2cccc3ccccc23)c([N+](=O)[O-])c1`, the inhibition was 42.1% (inactive). In the case of `Cc1nc2c(C(=O)NCc3ccc4c(c3)OCO4)c[nH]n2c(=O)c1Cc1ccccc1F`, the inhibition is reported as 53.2% (active). With `Cc1ccc(C)c(C(=O)COC(=O)Cn2[nH]c(=O)c3ccccc3c2=O)c1` the inhibition was 6.49% (inactive). With `O=C1CCC(CCC(=O)N2CCCC(C(=O)c3ccc(Cl)cc3)C2)=NN1` (stereo not given) the inhibition was -7.3% (inactive). For `COc1cccc(NC(=S)NC(=O)c2c(Cl)c(C)nn2C)c1`, the inhibition was -4.16% (inactive). For `O=C(/C(=N\O)n1cncn1)c1ccc(Br)cc1Br`, the inhibition was 14.7% (inactive). With `CCOc1cc(/C=C(/C#N)c2ccc(Cl)cc2)cc(Cl)c1OCC(=O)O` the inhibition was 57.4% (active). For `O=C(CN(c1cccc(Cl)c1)S(=O)(=O)c1ccccc1)NN=C1CCCC1`, the inhibition was -7.21% (inactive). For `O=S(=O)(CCc1nc2ccccc2o1)c1ccc(Cl)cc1`, the inhibition was -6.01% (inactive). For `Cc1ccc(/C=N/NC(=S)NC2CCCCC2)o1`, the inhibition was -28.4% (inactive). With `Cc1cc(NC(=O)CN2C(=O)NC(CC(C)C)C2=O)no1` (stereo not given) the inhibition was 56.2% (active). In the case of `O=[N+]([O-])c1ncc(Br)cc1Nc1ccccc1`, the inhibition is reported as 17.9% (inactive). In the case of `Cc1ccc(C(=O)N/C(=C\c2cn(C)c3ccccc23)C(=O)N2CCN(C)CC2)cc1`, the inhibition is reported as 1.64% (inactive). For `Cc1ccc(S(=O)(=O)/N=C(\CN2CCOCC2)N2CCOCC2)cc1`, the inhibition was 12.5% (inactive). In the case of `CCCc1nc(SCC(=O)Nc2ccccc2OC)c2c(=O)n(C)c(=O)n(C)c2n1`, the inhibition is reported as -6.56% (inactive). In the case of `COc1ccc(S(=O)(=O)N2CCOCC2)cc1NC(=O)CC1CC2CCC1C2` (stereo not given), the inhibition is reported as 80.4% (active). For `COc1ccc(CCNC(=O)c2nnc(CS(=O)(=O)c3ccccc3)o2)cc1OC`, the inhibition was -36.1% (inactive). With `CN(C)S(=O)(=O)c1ccc(C(=O)NCC(C)(C)N2CCOCC2)cc1` the inhibition was 15.6% (inactive). With `N=C1C(c2nc3ccccc3s2)=C(O)CN1NC(=O)c1ccc([N+](=O)[O-])cc1` the inhibition was 18.1% (inactive). In the case of `COc1ccc(N=C2C=CC(=O)O2)cc1`, the inhibition is reported as 11.2% (inactive). With `O=C(COC(=O)c1cncc(Br)c1)Nc1ccc(S(=O)(=O)N2CCOCC2)cc1` the inhibition was 5.84% (inactive). In the case of `O=C(CN1CCC(NC(=O)Nc2ccccc2)CC1)Nc1cccc([N+](=O)[O-])c1`, the inhibition is reported as 13.2% (inactive). With `Cc1cccc(N(C(=O)c2sc(C)nc2C)C(C(=O)NCC2CCCO2)c2ccccc2)c1` (stereo not given) the inhibition was 54.8% (active). In the case of `CN(CC(=O)Nc1cccc(F)c1)C(=O)CC1CCCC1`, the inhibition is reported as -9.75% (inactive). With `Cn1cc(S(=O)(=O)N2CCN(c3ccc(F)cc3)CC2)c(=O)n(C)c1=O` the inhibition was -4.51% (inactive). In the case of `CC(C)NC(=O)CSc1ccccc1C(=O)NCc1ccc2c(c1)OCO2`, the inhibition is reported as 17% (inactive). With `COc1ccc(CCNC(=O)C2CCN(c3nn4c(=O)cc(C)nc4s3)CC2)cc1OC` the inhibition was -3.66% (inactive). For `O=C(Cc1cccs1)N/N=C/c1ccc(OCc2ccccc2)cc1`, the inhibition was -49.7% (inactive). In the case of `Cc1ccc(NC(=O)NC2CCCCC2)cc1S(=O)(=O)N1CCOCC1`, the inhibition is reported as 5.45% (inactive). With `COCCCNC(=O)c1ccc(CNS(=O)(=O)c2ccc(NC(C)=O)cc2)cc1` the inhibition was -2.43% (inactive). In the case of `Cc1ccc(S(=O)(=O)NNC(=S)NC(C)(C)C)cc1`, the inhibition is reported as 0.02% (inactive). In the case of `CCNC(=O)COC(=O)CCNC(=O)c1cccc(C)c1`, the inhibition is reported as 3.93% (inactive). For `O=C(Nc1ccc(S(=O)(=O)Nc2nccs2)cc1)c1cccc(S(=O)(=O)N2CCOCC2)c1`, the inhibition was -0.01% (inactive). In the case of `Cc1oc2c(c1C(=O)N1CCOCC1)C(=O)c1ccccc1C2=O`, the inhibition is reported as 3.77% (inactive). With `CC(C)c1cc(C(=O)N(C)C2CCCN(Cc3ccccc3F)C2)n(C)n1` (stereo not given) the inhibition was -12.1% (inactive). In the case of `COc1ccccc1C(=O)N1CCN=C1SCc1cccnc1`, the inhibition is reported as 11.4% (inactive). With `CCn1c(SCC(=O)NC2CC2)nnc1-c1ccncc1` the inhibition was 52% (active). With `CC(=O)Nc1ccc(NC(=O)[C@@H](NC(=O)c2cccc(C)c2)C(C)C)cc1` the inhibition was 4.4% (inactive). For `CN(CCC(=O)Nc1cc(S(=O)(=O)N(C)C)ccc1Cl)CC(=O)Nc1ccc(F)cc1`, the inhibition was -7.88% (inactive). In the case of `Cc1cccc(N2CCN(C(C)C(=O)N3CCc4ccccc43)CC2)c1C` (stereo not given), the inhibition is reported as -7.95% (inactive). With `CCn1c(SCC(=O)NC2CC2)nnc1-c1ccccn1` the inhibition was 2.34% (inactive). For `COc1cccc(CNC(=O)CCN2C(=S)NC(C)(C)CC2C)c1` (stereo not given), the inhibition was 3.81% (inactive). With `CCc1ccc(CN(C)C(C)C(=O)Nc2ccc(S(=O)(=O)N3CCCC3)cc2)cc1` (stereo not given) the inhibition was -10.1% (inactive). For `Cc1ccc(/C=N/NC(=S)Nc2cccc(S(=O)(=O)N(C)C)c2)o1`, the inhibition was 82.9% (active). With `CCCCOC(=O)c1ccc(NC(c2ccc(C)cc2)P(=O)(OC)OC)cc1` (stereo not given) the inhibition was 102% (active). In the case of `C/C(CC(=O)Nc1cccc(C(F)(F)F)c1)=N\NC(=O)C(=O)NCC(C)C`, the inhibition is reported as -3.29% (inactive). With `O=C(CCOc1ccccc1)NCc1ccccc1` the inhibition was 2.03% (inactive). In the case of `CCCc1cc(=O)n2[nH]c(C)c(-c3ccc(Cl)cc3)c2n1`, the inhibition is reported as 13.7% (inactive). For `Cc1cc(C(=O)OCC(=O)Nc2nccs2)c2ccccc2n1`, the inhibition was 8.78% (inactive). In the case of `COc1cc(OC)cc(-c2c(C#Cc3ccsc3)c3cc(-c4ccc(SC)cc4)ccc3n2C)c1`, the inhibition is reported as 1.84% (inactive). For `CCN(CC(=O)Nc1cc(Cl)ccc1C)C(=O)CN1C(=O)NC2(CCCC2)C1=O`, the inhibition was -3.2% (inactive). With `CN(CCO)c1ccc(/C=N/Nc2nncc3ccccc23)cc1` the inhibition was 13.7% (inactive). In the case of `COCCN(C(=S)Nc1ccccc1OC)C1CCN(C(C)C)CC1`, the inhibition is reported as -0.52% (inactive). For `CN(C)S(=O)(=O)c1cccc(NC(=S)N/N=C/C(=O)c2ccccc2)c1`, the inhibition was 3.21% (inactive). For `COc1ccc(C2=NOC(Cn3nc(C(=O)NCc4ccc5c(c4)OCO5)cc3-c3ccccc3)C2)cc1` (stereo not given), the inhibition was 1.87% (inactive). For `COc1cc(-c2nnc(NC(=O)C3=COCCO3)o2)cc(OC)c1OC`, the inhibition was -9.37% (inactive). For `CC1CCN(C(=O)/C(=C\c2ccccc2)NC(=O)c2ccccc2)CC1`, the inhibition was 8.16% (inactive). For `COc1ccc(NC2CC(=O)N(C)C2=O)cc1` (stereo not given), the inhibition was 20.5% (inactive). For `Cc1cccc(CSc2nc3c(c(=O)n2C)SCC3)c1`, the inhibition was 59.8% (active). With `O=C(Nc1cccc(C(=O)O)c1)/C(=C\c1ccccc1)NC(=O)c1ccc(Br)o1` the inhibition was 12.3% (inactive). For `COc1ccc(C2C(C#N)=C(N)Oc3n[nH]c(C)c32)cc1CN1CCN(c2ccc(F)cc2)CC1` (stereo not given), the inhibition was 3.36% (inactive). For `O=C(CSc1nc(-c2ccccc2)cs1)Nc1cccc([N+](=O)[O-])c1`, the inhibition was 27.9% (inactive). With `CCCN(CCc1ccccc1)C1CCc2c(O)cccc2C1` (stereo not given) the inhibition was -13% (inactive). With `CC(C)(C)NC(=O)CN1CCC(NC(=O)C23CC4CC(CC(C4)C2)C3)CC1` the inhibition was -2.97% (inactive). For `COC(=O)c1ccc(CSc2nc3ccccc3c(=O)n2-c2cccc(OC)c2)o1`, the inhibition was 76.5% (active). With `CNC(=O)/C(=C\C=C\c1ccccc1)NC(=O)c1ccc([N+](=O)[O-])cc1` the inhibition was 4.28% (inactive). In the case of `CCOC(=O)C(CC)/C(C)=N\NC(=O)c1cccc(C)c1` (stereo not given), the inhibition is reported as 89% (active). For `CCOP(=O)(OCC)C(Nc1ccc([N+](=O)[O-])cc1)c1ccc(Cl)cc1` (stereo not given), the inhibition was 40.7% (inactive). For `Cc1nn(-c2ccccc2)c(Cl)c1/C=C/C(=O)c1ccc(O)cc1`, the inhibition was 57.7% (active). For `O=C(COc1ccc(Cl)cc1)NCCSc1ccccc1`, the inhibition was 9.25% (inactive). In the case of `O[C@H]1CN(Cc2cccs2)[C@@H](c2ccc(Cl)cc2)C[C@@H]1n1cc(C2CC2)nn1`, the inhibition is reported as -16.1% (inactive). In the case of `O=C(NC(Nc1nc2ccc([N+](=O)[O-])cc2s1)(C(F)(F)F)C(F)(F)F)c1ccccc1`, the inhibition is reported as 56.4% (active). For `COc1ccc(S(=O)(=O)N2CCOCC2)cc1NC(=O)COc1ccccc1`, the inhibition was 12.8% (inactive). For `Cc1ccc(S(=O)(=O)N(CC(O)CN2CCCCC2)c2cccc([N+](=O)[O-])c2)cc1` (stereo not given), the inhibition was -12.3% (inactive). In the case of `CCOC(=O)C1=NNC2(c3ccc(Cl)cc3)C(=O)N(c3cc(C)cc(C)c3)C(=O)C12` (stereo not given), the inhibition is reported as 17.3% (inactive). With `Cc1ccc(C)c(NC(=O)C(OC(=O)c2ccc(C)s2)c2ccccc2)c1` (stereo not given) the inhibition was -6.3% (inactive). In the case of `CN(C)CCN(C(=O)CN1C(=O)c2ccccc2C1=O)c1nc2cc3c(cc2s1)OCCO3`, the inhibition is reported as 85.2% (active). For `CCn1c(SCC(=O)NC2CC2)nnc1-c1ccccc1OC`, the inhibition was 18.7% (inactive). For `CC(Nc1ccc([N+](=O)[O-])cc1[N+](=O)[O-])c1ccccc1` (stereo not given), the inhibition was 61.4% (active). For `O=C(CNCc1ccc(F)cc1)Nc1ccccc1-c1ccccc1`, the inhibition was -15% (inactive). In the case of `COc1cc(C2C(C#N)=C(N)Oc3n[nH]c(-c4ccccn4)c32)cc(OC)c1OC` (stereo not given), the inhibition is reported as 52.2% (active). In the case of `COCC(C)n1c(SCc2ccc(C(=O)OC)o2)nc2ccccc2c1=O` (stereo not given), the inhibition is reported as 51.9% (active). With `COc1ccccc1NC(=O)CC(NCCN(C)C)C(=O)O` (stereo not given) the inhibition was 3.95% (inactive). With `COc1ccc(CC(=O)OC(C)C(=O)Nc2ccc(S(N)(=O)=O)cc2)cc1` (stereo not given) the inhibition was -1.19% (inactive).
